Data reported in PubChem BioAssay (EPA / NIEHS).
Results filed as inconclusive are left out. Activity calls are given as the source filed them. How the source made its calls, unless noted: active means hit-call score of the fitted dose curve at least 0.9, where 1 is the maximum; inconclusive means response in the unintended direction; inactive means score below 0.9.

What was measured:
[1] = read-out: X-box binding protein 1 (XBP1), XBP1 (gene 7494); assay: LTEA_HepaRG_XBP1: Life Technologies and Expression Analysis (LTEA) Assay for X-box binding protein 1 (XBP1) using HepaRG (AID 2283540; active means hit-call score of the fitted dose curve at least 0.9, where 1 is the maximum; inactive means score below 0.9); settings: mRNA level, 48 h; actives raise or lower the signal
Procedure, shortened: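 Transcript levels of XBP1, measured by qRT-PCR and normalised to three housekeeping genes, were fitted bidirectionally relative to 0.5% DMSO controls. Human HepaRG cells received eight-point half-log dilutions from 100 uM for 48 h.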

[2] = LTEA_HepaRG_LDH_cytotoxicity: Cytotoxicity Assessment in the Life Technologies and Expression Analysis (LTEA) Assay (AID 2283563);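 on AC50: LDH activity released into spent culture medium as a marker of cell death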
Procedure, shortened: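 Cells were thawed and plated for 48 h. Medium was then replaced with serum-free induction medium. Chemicals (8 half-log points, maximum 100 uM, 0.5% DMSO) were added in duplicate for 48 h, after which spent medium was assayed for LDH.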

[3] = TOX21_p53_BLA_p2_viability: Viability Assessment in the Tox21 HCT-116 p53 Agonism Beta-lactamase Assay, Phase 2 (AID 2283591);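 further: compound exposure lasted 16 h at 37 °C; actives lower the ATP signal meaning cytotoxicity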
Procedure, shortened: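 HCT-116 p53-bla cells (4000/well) rested 5 h at 37C, then received compounds in DMSO (217-fold dilution) for 16 h at 37C, 5% CO2. After the CCF4 read, CellTiter-Glo was added; ATP luminescence was read after 30 min at room temperature.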

[4] = target: Cellular tumor antigen p53 (Homo sapiens) (UniProt P04637); assay: TOX21_p53_BLA_p2_ratio: Tox21 HCT-116 p53 Agonism Beta-lactamase Assay, Ratio, Phase 2 (AID 2283592)
Sequence of Cellular tumor antigen p53 (Homo sapiens) (P04637 whole entry, looked up): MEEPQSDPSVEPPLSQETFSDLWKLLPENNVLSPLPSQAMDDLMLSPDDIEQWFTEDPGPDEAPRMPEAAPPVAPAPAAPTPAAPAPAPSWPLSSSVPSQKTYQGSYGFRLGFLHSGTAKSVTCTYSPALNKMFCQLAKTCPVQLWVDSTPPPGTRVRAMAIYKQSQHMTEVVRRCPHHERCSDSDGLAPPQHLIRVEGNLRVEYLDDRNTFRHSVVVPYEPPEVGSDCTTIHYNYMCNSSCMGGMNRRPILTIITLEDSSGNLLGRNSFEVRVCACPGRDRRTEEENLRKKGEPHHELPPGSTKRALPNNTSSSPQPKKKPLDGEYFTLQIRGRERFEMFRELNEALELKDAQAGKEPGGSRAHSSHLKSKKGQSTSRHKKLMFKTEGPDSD
Procedure, shortened: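 Plated HCT116 p53-bla cells (4000/well) received compound after 5 h, then 16 h at 37C/5% CO2. CCF4-AM added, 2 h RT. Ratio of 460 to 530 nm emission taken as the p53 reporter signal.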

[5] = target: Cellular tumor antigen p53 (Homo sapiens) (UniProt P04637); assay: TOX21_p53_BLA_p3_ratio: Tox21 HCT-116 p53 Agonism Beta-lactamase Assay, Ratio, Phase 3 (AID 2283596)
Procedure, shortened: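 Cells were seeded at 4000/well, rested 5 h at 37C, then dosed with DMSO compound solutions (217-fold dilution) for 16 h. CCF4-AM substrate was loaded for 2 h at room temperature, and the 460/530 nm emission ratio was fitted for gain of signal versus DMSO.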

[6] = TOX21_p53_BLA_p4_viability: Viability Assessment in the Tox21 HCT-116 p53 Agonism Beta-lactamase Assay, Phase 4 (AID 2283597);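 further: hits lower the luminescence signal meaning cytotoxicity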
Procedure, shortened: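 Readout: ATP luminescence (CellTiter-Glo), measured 30 min after reagent addition at RT. The reagent followed a 2 h CCF4-AM incubation, and the cells had been exposed to compound for 16 h at 37C.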

[7] = target: Cellular tumor antigen p53 (Homo sapiens) (UniProt P04637); assay: TOX21_p53_BLA_p5_ratio: Tox21 HCT-116 p53 Agonism Beta-lactamase Assay, Ratio, Phase 5 (AID 2283599)
Procedure, shortened: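 HCT-116 cells carrying a p53-inducible beta-lactamase reporter were seeded at 4000 cells/well and dosed after 5 h with compound in DMSO (217-fold dilution). After 16 h at 37C, CCF4-AM substrate was added for 2 h, and the 460/530 nm emission ratio was scored as gain-of-signal versus DMSO.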

[8] = TOX21_p53_BLA_p5_viability: Viability Assessment in the Tox21 HCT-116 p53 Agonism Beta-lactamase Assay, Phase 5 (AID 2283600)
Procedure, shortened: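 Workflow: seed 4000 cells per well, wait 5 h, add compounds (DMSO, 217-fold dilution), incubate 16 h, load CCF4-AM 2 h, add CellTiter-Glo, read luminescence after 30 min.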

[9] = target: Cellular tumor antigen p53 (Homo sapiens) (UniProt P04637); assay: TOX21_p53_BLA_p4_ratio: Tox21 HCT-116 p53 Agonism Beta-lactamase Assay, Ratio, Phase 4 (AID 2283601)
Procedure, shortened: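 HCT116 cells carrying an inducible beta-lactamase reporter were plated at 4000 cells/well, rested 5 h, then exposed to compounds in DMSO (217-fold dilution) for 16 h at 37C. CCF4-AM substrate was loaded 2 h at room temperature; 460/530 nm emission ratio scored gain-of-signal versus DMSO.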

[10] = Tanguay_ZF_120hpf_MORT_legacy: (Legacy) Oregon State University Tanguay Lab 120 Hour Post-fertilization zebrafish Assay for Mortality (AID 2283633)
Procedure, shortened: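 5D WT zebrafish, chorion removed 4 hpf; 1 embryo/well from 6 hpf; static exposure to 120 hpf, 28C, dark, sealed. Final DMSO 0.64%. Readout: binary mortality, brightfield, 24 + 120 hpf; DMSO as negative control.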

[11] = Tanguay_ZF_120hpf_YSE_legacy: (Legacy) Oregon State University Tanguay Lab 120 Hour Post-fertilization zebrafish Assay for Yolk Sac Edema (AID 2283634)
Procedure, shortened: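 Dechorionate (pronase, 4 hpf) → place one 6 hpf embryo per well → static compound exposure, sealed and foil-covered, 28C, to 120 hpf → record yolk sac edema as present or absent. Final DMSO 0.64%.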

[12] = Tanguay_ZF_120hpf_AXIS_legacy: (Legacy) Oregon State University Tanguay Lab 120 Hour Post-fertilization zebrafish Assay for Body Axis Malformation (AID 2283635)
Procedure, shortened: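 Chorion is removed with pronase at 4 hpf, then single 6 hpf embryos are dosed (final DMSO 0.64%) and held statically at 28C in sealed, foil-covered plates. At 120 hpf body axis malformation is recorded as present or absent.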

[13] = Tanguay_ZF_120hpf_EYE_legacy: (Legacy) Oregon State University Tanguay Lab 120 Hour Post-fertilization zebrafish Assay for Eye Malformation (AID 2283636);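 further: binary presence or absence of eye malformation scored by brightfield in 120 hpf larvae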
Procedure, shortened: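 Static waterborne exposure of dechorionated zebrafish embryos (strain Tropical 5D), 6 to 120 hpf, sealed plates at 28C, 0.64% DMSO vehicle. Eye malformation is scored as a binary endpoint, with gain of signal analysed relative to DMSO.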

[14] = Tanguay_ZF_120hpf_SNOU_legacy: (Legacy) Oregon State University Tanguay Lab 120 Hour Post-fertilization zebrafish Assay for Snout Malformation (AID 2283637)
Procedure, shortened: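 Dechorionated zebrafish, individually housed from 6 hpf in covered, sealed wells at 28C with 0.64% DMSO vehicle, were examined at 120 hpf for snout malformation. Responses were binary and analysed positive-direction relative to DMSO.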

[15] = Tanguay_ZF_120hpf_JAW_legacy: (Legacy) Oregon State University Tanguay Lab 120 Hour Post-fertilization zebrafish Assay for Jaw Malformation (AID 2283638)
Procedure, shortened: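 Steps: dechorionate 4 hpf embryos (pronase); plate 1/well at 6 hpf; add test chemical, 0.64% DMSO final; seal, cover, hold at 28C statically to 120 hpf; score jaw defect presence/absence microscopically. Dead embryos not scored.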

[16] = Tanguay_ZF_120hpf_OTIC_legacy: (Legacy) Oregon State University Tanguay Lab 120 Hour Post-fertilization zebrafish Assay for Otic Vesicle Malformation (AID 2283639)
Procedure, shortened: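 Binary scoring of otic vesicle defects at 120 hpf in zebrafish (Tropical 5D) held under static exposure at 28C, sealed and shaded, with final DMSO 0.64%. Embryos dying by 24 or 120 hpf excluded; fitted positively against DMSO.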

[17] = Tanguay_ZF_120hpf_PE_legacy: (Legacy) Oregon State University Tanguay Lab 120 Hour Post-fertilization zebrafish Assay for Pericardial Edema (AID 2283640);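 on AC50: potency for increased incidence of pericardial edema versus DMSO baseline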
Procedure, shortened: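 Embryos from wild-type 5D adults were staged, then dosed in 0.64% DMSO. They were kept sealed in the dark at 28C until 120 hpf. Pericardial edema was then recorded as present or absent.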

[18] = TOX21_p53_BLA_p3_viability: Viability Assessment in the Tox21 HCT-116 p53 Agonism Beta-lactamase Assay, Phase 3 (AID 2283593);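 further: cells exposed to compound for 16 h before reading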
Procedure, shortened: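 HCT-116 cells (4000/well) rested 5 h at 37C, then got DMSO compounds by pin tool (217-fold dilution) for 16 h at 37C, 5% CO2. After the bla read, CellTiter-Glo was added and luminescence read at 30 min, room temperature.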

[19] = Tanguay_ZF_120hpf_BRAI_legacy: (Legacy) Oregon State University Tanguay Lab 120 Hour Post-fertilization zebrafish Assay for Brain Malformation (AID 2283641)
Procedure, shortened: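 Wild-type 5D larvae, static waterborne exposure to 120 hpf, 28C, 0.64% v/v DMSO. Brightfield scoring of brain defects, binary; dead embryos excluded. Positive ctrl 5uM trimethyltin chloride.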

Measured: AC50

CCC12COCN1COC2
not listed: [17] | [18] | [19]
inactive: all other assays above

[As]#[In]
not listed: [6] | [7] | [8] | [13] | [18] | [19]
inactive: all other assays above

Nc1ccc(Oc2ccc(N)cc2)cc1
not listed: [6] | [7] | [18] | [19]
inactive: all other assays above

COP(=S)(OC)SCN1C(=O)c2ccccc2C1=O
not listed: [7] | [18] | [19]
inactive: all other assays above

Brc1ccc(Oc2ccccc2)cc1
not listed: [6] | [7] | [10] | [14] | [17] | [18] | [19]
inactive: all other assays above

COC(=O)c1ccccc1N
not listed: [6] | [7] | [10]
inactive: all other assays above

c1ccc(NNc2ccccc2)cc1
not listed: [6] | [7] | [8] | [10] | [12] | [15] | [18] | [19]
inactive: all other assays above

Nc1ccc(N=Nc2ccccc2)cc1
active: [1] 16.8 µM | [2] 11.9 µM | [17] 25.6 µM
not listed: [10] | [18] | [19]
inactive: all other assays above

CCC(C)c1ccc(O)cc1 (stereo unspecified)
not listed: [10] | [18] | [19]
inactive: all other assays above
